Laboratory results as given in ChEMBL document CHEMBL3988442, “University of Dundee, Small-Polar-MMV Screening Library” (2021).

target: AMP-activated protein kinase, AMPK (Homo sapiens) (UniProt P54646+O43741+P54619+Q9UGJ0+Q9Y478+Q13131+Q9UGI9); test: AMP-dependent Kinase enzyme assay. An in vitro enzyme assay that detects ADP turnover that is directly proportional to AMPK activity. This uses naive AMPK that is activated during the assay with MK-8722; format: functional; design: scale not given: direction of the effect not stated beside the values; settings: 30 µM

SMILES	Percent Effect [%]
N#Cc1cc(S(N)(=O)=O)ccc1N1CCc2c(Cl)cccc2C1	17.4
CC(C)c1nc(C2CCCN2CCc2ccccn2)no1 (stereo not given)	20.7
COc1cccc(CN(C)C(C)C(=O)Nc2nc(C)c(C)s2)c1 (stereo not given)	5.13
O=C(Nc1cccc(C(=O)OCC2CCCN2)c1)c1ccoc1 (stereo not given)	0.474
Cc1ccccc1SCC(=O)NC1CCC(O)CC1 (stereo not given)	0.736
Cc1ccc(C(=O)N2[C@@H]3CC[C@H]2CN(C)C(=O)C3)c(=O)[nH]1	8.78
COc1cc(N2CCN(Cc3ccsc3)C(CCO)C2)nc(N)n1 (stereo not given)	-5.18
CN1CCCCC1Cc1nc2c(cc1C(N)=O)CCC2 (stereo not given)	-4.26
CCc1ccc(C(=O)N2CCCCC2CNS(C)(=O)=O)o1 (stereo not given)	-5.12
Cc1nc2cc(-c3nccn3C)nn2c(N2CCC(O)CC2)c1C	20.2
CCC(NC(=O)NC1CCN(S(C)(=O)=O)CC1)c1cccs1 (stereo not given)	-3.19
Cc1cc(C(=O)NC(C)Cc2cccc(Cl)c2)n(C)n1 (stereo not given)	10.6
CCOc1ccccc1-n1c(C2CCC2)n[nH]c1=O	13.5
Cc1cnc(N2CCN(C(C)C(N)=O)CC2)nc1 (stereo not given)	-0.289
Cc1n[nH]c(C)c1NC(=O)NCc1cc[nH]n1	-7.26
CCS(=O)(=O)NCc1nc(C)cc(N2CCCCC2)n1	0.829
CSc1ccc(C)c(C(=O)Nc2c(C(N)=O)n[nH]c2C)c1	3.27
N#CC1(C(=O)N2C[C@H]3CC[C@@H]2CN(Cc2ccncc2)C3)CCOCC1	-2.51
O=C1NC(C(=O)NCc2cccnc2Oc2ccc(F)c(F)c2)CO1 (stereo not given)	0.367
O=C(Cn1ccc(-c2ccccc2)n1)N1CCN(C(=O)C2CC2)CC1	-3.88
